Data published in PubChem BioAssay.
Active and inactive are the calls of the source.

What was measured:
Albumin (Bos taurus) = Albumin (Bos taurus) (UniProt P02769); assay: bovine serum albumin binders on microarray, profiling panel, artefact control for SMM control protein annotation, biochemical, small-molecule microarray, Alexa647 label, 635/667 nm fluorescence (AID 1118); conditions: BSA-A647 binding, fluorescence 635 nm, higher = more signal;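 further: score merges 667 nm emission intensity and signal-to-noise per printed compound spot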
Sequence of Albumin (Bos taurus) (P02769 whole entry, looked up): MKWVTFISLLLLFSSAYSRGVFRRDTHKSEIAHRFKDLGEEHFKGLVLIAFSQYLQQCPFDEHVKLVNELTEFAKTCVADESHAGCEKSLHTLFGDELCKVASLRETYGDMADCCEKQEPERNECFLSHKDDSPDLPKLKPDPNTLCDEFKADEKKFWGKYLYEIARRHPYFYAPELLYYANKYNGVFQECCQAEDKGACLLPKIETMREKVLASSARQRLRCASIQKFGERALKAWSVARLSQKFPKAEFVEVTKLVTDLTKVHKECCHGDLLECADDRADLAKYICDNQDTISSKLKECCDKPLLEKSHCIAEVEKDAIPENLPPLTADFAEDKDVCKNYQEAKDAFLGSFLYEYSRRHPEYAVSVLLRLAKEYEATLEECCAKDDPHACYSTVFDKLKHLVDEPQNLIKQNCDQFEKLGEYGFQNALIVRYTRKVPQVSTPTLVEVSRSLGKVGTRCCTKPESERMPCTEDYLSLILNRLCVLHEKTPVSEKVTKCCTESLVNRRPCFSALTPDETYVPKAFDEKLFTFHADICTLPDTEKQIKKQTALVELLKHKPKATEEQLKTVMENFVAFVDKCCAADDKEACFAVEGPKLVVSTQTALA

[1] = small-molecule microarray binders of probe aXIP, primary screen, biochemical, NeuroSMM set, 635/667 nm fluorescence (AID 1119); conditions: higher = more signal, called active from +8 up or from −8 down;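 further: probe is the protein aXip251-270 applied at 1 µg/mL to compound-printed slides; binding of probe to printed compounds measured as 667 nm fluorescence plus signal to noise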
[2] = small-molecule binders of probe aNOTCH3, primary screen, biochemical, small-molecule microarray, 635/667 nm fluorescence (AID 1120); conditions: higher = more signal;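 further: probe is a biotin-tagged antibody raised against NOTCH3 rather than NOTCH3 protein; score merges spot fluorescence near 667 nm with spot signal to noise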
[3] = small-molecule binders of probe aNOTCH2, primary screen, biochemical, small-molecule microarray, 635/667 nm fluorescence (AID 1121); conditions: higher = more signal;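 further: score merges feature fluorescence read at 667 nm with its signal to noise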
[4] = target: Carbonic anhydrase 2 (Homo sapiens) (UniProt P00918); assay: CAII small-molecule binders, profiling panel, biochemical, small-molecule microarray, Alexa647-labelled CAII (AID 1122); conditions: CAII-A647 binding fluorescence, higher = more signal
[5] = COS7 lysate on small-molecule microarray, probe aHis, 635 nm (AID 1123); conditions: COS7 cell lysate, fluorescence, higher = more signal;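 further: z-score combines 667nm fluorescence intensity with signal-to-noise per printed compound spot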
[6] = compound binding in COS7 lysate, probe aLAP1, primary screen, cell lysate, small-molecule microarray (AID 1124); conditions: probe aLAP1, fluorescence, higher = more signal;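 further: lysate comes from COS7 cells expressing LAP1 and is applied at 0.3 µg/mL; score merges spot fluorescence near 667 nm with signal-to-noise over triplicate slides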
Sam68 (KHDRBS1) = assay: Sam68 small-molecule binders, primary screen, biochemical, small-molecule microarray, 635 nm fluorescence (AID 1125); conditions: small-molecule microarray binding, higher = more signal;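 further: score merges 667 nm channel intensity with signal to noise over triplicate slides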
[7] = system: Chordin-like protein 2 (CHRDL2); assay: CHRDL2 small-molecule binders, primary screen, biochemical, small-molecule microarray, 635 nm fluorescence (AID 1126); conditions: small-molecule microarray binding, fluorescence 635 nm; higher = more signal;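 further: printed compound slides probed with Chrdl2 protein at 4 µg/mL for 1 h at 4 C; score merges 667 nm emission intensity with signal to noise over three replicate slides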
[8] = target: Concanavalin-A (Canavalia ensiformis) (UniProt P02866); assay: ConA small-molecule binders, primary screen, artefact control for SMM control protein annotation, biochemical, small-molecule microarray, Alexa647 label, 635 nm (AID 1127); conditions: ConA-A647 binding fluorescence, higher = more signal;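 further: z combines 667 nm emission intensity with signal-to-noise across three replicate slides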
Sequence of Concanavalin-A (Canavalia ensiformis) (P02866 whole entry, looked up): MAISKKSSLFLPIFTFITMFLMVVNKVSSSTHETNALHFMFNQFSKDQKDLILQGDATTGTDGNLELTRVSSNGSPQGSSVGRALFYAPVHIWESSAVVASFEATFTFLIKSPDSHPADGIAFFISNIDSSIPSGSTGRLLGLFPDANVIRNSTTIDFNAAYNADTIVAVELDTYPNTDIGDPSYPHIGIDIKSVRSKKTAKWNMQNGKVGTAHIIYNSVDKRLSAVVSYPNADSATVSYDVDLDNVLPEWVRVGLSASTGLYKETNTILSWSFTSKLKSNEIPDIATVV

[9] = anti-His antibody binders, primary screen, artefact control for SMM control protein annotation, biochemical, small-molecule microarray, 635 nm fluorescence (AID 1128); conditions: anti-His Alexa647 antibody binding, higher = more signal;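 further: score merges feature fluorescence with signal-to-noise for each printed compound spot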
[10] = system: Human papillomavirus type 1a E7 protein (residues 1-88); assay: HPV1a E7 small-molecule binders, primary screen, biochemical, small-molecule microarray, residues 1-88, 635 nm (AID 1129); conditions: small-molecule microarray binding, fluorescence 635 nm; higher = more signal
[11] = target: Focal adhesion kinase 1 (Homo sapiens) (UniProt Q05397); assay: small-molecule microarray binders of FAK, primary screen, biochemical, 635/667 nm fluorescence, BSA, DTT (AID 1130); conditions: PTK2 binding, 635 nm fluorescence, higher = more signal;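 further: composite of spot emission at 667 nm and signal to noise over triplicate slides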
Sequence of Focal adhesion kinase 1 (Homo sapiens) (Q05397 whole entry, looked up): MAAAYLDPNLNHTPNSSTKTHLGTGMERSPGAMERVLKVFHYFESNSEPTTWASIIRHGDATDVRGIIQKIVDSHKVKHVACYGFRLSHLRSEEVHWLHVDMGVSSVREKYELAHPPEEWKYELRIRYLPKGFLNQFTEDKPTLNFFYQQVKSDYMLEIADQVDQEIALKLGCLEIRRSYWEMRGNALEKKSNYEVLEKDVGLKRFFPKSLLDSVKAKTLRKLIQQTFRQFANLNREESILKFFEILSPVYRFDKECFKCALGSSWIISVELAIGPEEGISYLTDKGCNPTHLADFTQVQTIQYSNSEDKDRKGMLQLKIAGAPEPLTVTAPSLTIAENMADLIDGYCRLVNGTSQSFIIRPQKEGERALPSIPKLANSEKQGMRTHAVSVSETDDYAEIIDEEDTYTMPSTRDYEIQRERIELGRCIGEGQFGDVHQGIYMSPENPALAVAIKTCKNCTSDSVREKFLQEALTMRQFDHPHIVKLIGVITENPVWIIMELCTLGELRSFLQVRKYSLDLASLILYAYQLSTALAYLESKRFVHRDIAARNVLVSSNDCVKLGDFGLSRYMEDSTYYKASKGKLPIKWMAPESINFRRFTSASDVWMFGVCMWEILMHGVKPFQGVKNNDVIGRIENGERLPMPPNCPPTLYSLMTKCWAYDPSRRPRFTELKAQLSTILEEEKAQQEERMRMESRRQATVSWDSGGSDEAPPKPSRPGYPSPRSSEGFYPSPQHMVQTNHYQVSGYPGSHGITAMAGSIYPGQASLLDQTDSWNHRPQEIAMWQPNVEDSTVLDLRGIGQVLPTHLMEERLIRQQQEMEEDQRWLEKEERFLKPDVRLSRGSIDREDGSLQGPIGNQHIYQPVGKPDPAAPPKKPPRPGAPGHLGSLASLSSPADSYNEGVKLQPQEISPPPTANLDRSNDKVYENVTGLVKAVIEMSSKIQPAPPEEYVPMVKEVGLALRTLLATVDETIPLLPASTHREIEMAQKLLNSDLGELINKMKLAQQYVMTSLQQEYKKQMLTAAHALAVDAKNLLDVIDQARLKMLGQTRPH

[12] = system: Fibrinogen (Alexa647-labelled); assay: fibrinogen binders on compound microarrays, profiling panel, artefact control for SMM control-protein annotation, biochemical, small-molecule microarray, 635/667 nm fluorescence (AID 1131); conditions: fibrinogen-A647 binding fluorescence, higher = more signal;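 further: z-score merges 667 nm fluorescence with per-spot signal-to-noise over triplicate slides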
[13] = target: Follistatin (Homo sapiens) (UniProt P19883); assay: follistatin binders on small-molecule microarrays, primary screen, biochemical, small-molecule microarray, 635/667 nm fluorescence (AID 1132); conditions: FST binding, 635 nm fluorescence, higher = more signal
Sequence of Follistatin (Homo sapiens) (P19883 whole entry, looked up): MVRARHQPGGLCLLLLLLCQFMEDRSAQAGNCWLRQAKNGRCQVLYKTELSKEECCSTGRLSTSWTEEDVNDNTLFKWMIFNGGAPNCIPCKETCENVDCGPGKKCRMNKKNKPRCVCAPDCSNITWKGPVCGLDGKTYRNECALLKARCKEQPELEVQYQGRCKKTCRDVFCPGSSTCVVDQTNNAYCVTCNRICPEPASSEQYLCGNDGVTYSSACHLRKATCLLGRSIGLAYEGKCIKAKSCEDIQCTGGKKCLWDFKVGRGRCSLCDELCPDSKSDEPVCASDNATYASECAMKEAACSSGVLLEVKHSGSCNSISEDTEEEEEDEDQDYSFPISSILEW

[14] = target: Fibroblast growth factor 2 (Homo sapiens) (UniProt P09038); assay: FGF2 binders on small-molecule microarrays, primary screen, biochemical, small-molecule microarray, 635/667 nm fluorescence (AID 1133); conditions: small-molecule microarray binding, FGF2, fluorescence 635/667; higher = more signal
Sequence of Fibroblast growth factor 2 (Homo sapiens) (P09038 whole entry, looked up): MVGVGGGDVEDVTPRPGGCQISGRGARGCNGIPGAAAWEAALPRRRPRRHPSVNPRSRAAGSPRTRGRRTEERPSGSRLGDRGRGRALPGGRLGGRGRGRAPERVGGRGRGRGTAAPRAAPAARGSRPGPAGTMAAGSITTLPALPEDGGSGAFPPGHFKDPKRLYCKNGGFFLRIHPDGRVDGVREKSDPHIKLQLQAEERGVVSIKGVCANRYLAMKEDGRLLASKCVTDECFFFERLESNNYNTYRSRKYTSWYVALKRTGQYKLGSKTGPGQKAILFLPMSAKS

[15] = mitochondrial membrane potential change in A549 cells, profiling panel, cell-based, JC-1 fluorescence, basal, 24 h, 100 nL (AID 1138); conditions: higher = more signal;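 further: A549 lung adenocarcinoma cells under basal conditions with no added stimulus; test concentration not given here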
Lefty1 = Lefty1 binders on small-molecule microarrays, primary screen, biochemical, small-molecule microarray, 635/667 nm fluorescence (AID 1139); conditions: small-molecule microarray binding, fluorescence 635/667; higher = more signal
[16] = system: wheat germ agglutinin (Triticum aestivum), Alexa647-labelled; assay: wheat germ agglutinin binders on compound microarrays, profiling panel, artefact control for SMM control-protein annotation, biochemical, small-molecule microarray, 635/667 nm fluorescence (AID 1140); conditions: WGA-A647 binding, 635 nm fluorescence, higher = more signal;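 further: score merges 667 nm feature emission with signal to noise over triplicate slides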
[17] = target: Luciferin 4-monooxygenase (Photinus pyralis) (UniProt P08659); assay: firefly luciferase enzyme inhibitors, primary screen, biochemical, luminescence, purified enzyme, 2006 set (AID 1141); conditions: SteadyGlo luminescence, 30 min, higher = more signal, called active from +8 up or from −8 down;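 further: cell-free assay with purified firefly luciferase at 100 ng per well in PBS; test concentration not given here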
Sequence of Luciferin 4-monooxygenase (Photinus pyralis) (P08659 whole entry, looked up): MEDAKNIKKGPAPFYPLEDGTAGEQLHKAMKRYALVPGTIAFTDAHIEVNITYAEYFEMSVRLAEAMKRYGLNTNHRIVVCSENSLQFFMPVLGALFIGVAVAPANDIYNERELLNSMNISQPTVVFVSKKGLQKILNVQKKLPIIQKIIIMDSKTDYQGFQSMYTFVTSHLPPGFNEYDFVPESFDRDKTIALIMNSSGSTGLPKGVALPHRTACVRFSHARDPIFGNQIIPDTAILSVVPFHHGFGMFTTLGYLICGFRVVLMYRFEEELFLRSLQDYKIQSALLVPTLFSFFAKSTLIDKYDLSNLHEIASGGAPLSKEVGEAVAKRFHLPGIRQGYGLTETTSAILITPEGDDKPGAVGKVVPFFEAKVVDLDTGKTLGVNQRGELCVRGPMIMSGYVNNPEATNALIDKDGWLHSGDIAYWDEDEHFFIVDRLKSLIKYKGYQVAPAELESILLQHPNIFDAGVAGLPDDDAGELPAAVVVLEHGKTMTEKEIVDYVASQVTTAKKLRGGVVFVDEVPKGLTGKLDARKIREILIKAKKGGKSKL

Row | Structure (SMILES) | composite z-score (Albumin (Bos taurus)) | composite Z-score [1] | composite z-score [2] | composite z-score [3] | composite z-score [4] | composite z-score [5] | composite z-score [6] | composite z-score (Sam68 (KHDRBS1)) | composite z-score [7] | composite z-score [8] | composite z-score [9] | composite z-score [10] | composite z-score [11] | composite z-score [12] | composite z-score [13] | composite z-score [14] | z-score [15] | composite z-score (Lefty1) | composite z-score [16] | z-score [17]
1 | c1ccc(C2NCCc3c2[nH]c2ccccc32)cc1 (stereo not given) | 0.0809 | -0.0389 (inactive) | 0.0876 | -0.053 | 0.743 | -0.0295 | -0.0502 | -0.409 | 0.195 | -0.082 | 0.191 | -0.805 | -0.0707 | -1.82 | 0.236 | 0.737 | -0.104 | 0.588 | 0.466 | 0.495 (inactive)
2 | C=COC[C@H]1CN2[C@@H](CC[C@@H](C)[C@@H]2c2ccc(Br)cc2)C(=O)O1 | 0.496 | -0.0224 (inactive) | 0.0999 | 0.0877 | 0.459 | 0.807 | 0.446 | 1.33 | 0.664 | 1.03 | 1.25 | 0.394 | 0.0351 | 0.673 | 0.504 | 0.706 | 0.587 | 0.51 | 0.276 | -2.84 (inactive)
3 | CC(CCC(=O)OC[C@H]1O[C@H](C#Cc2ccccc2)C=C[C@@H]1Oc1ccc(C)cc1)=NOC[C@@H](O)[C@H]1O[C@@H]2OC(C)(C)O[C@@H]2[C@H]1O | -0.326 | -0.404 (inactive) | -0.2 | -0.187 | -0.023 | -0.282 | 0.137 | 0.14 | -0.532 | -0.614 | 0.418 | -0.106 | 0.0116 | -0.38 | -0.382 | -0.448 | 0.343 | 0.131 | -0.604 | 0.29 (inactive)
4 | C[C@@H]1CC[C@H]2C(=O)O[C@H](COc3ccc(C(C)(C)C)cc3)CN2[C@H]1c1ccc(Br)cc1 | 0.673 | 0.458 (inactive) | -0.0716 | 0.0776 | -0.113 | -0.231 | 0.157 | -0.734 | 0.0828 | -0.212 | 2.99 | -0.701 | -0.0482 | 0.54 | -0.123 | 0.0203 | 1.87 | 0.0924 | 0.148 | -1.36 (inactive)
5 | CCN1C(=O)[C@H]2[C@H]3[C@H](O)[C@H](O)CC(=NOC(C)CN4CCCCc5nc(C)c(C)cc54)[C@@H]3CC[C@H]2C1=O (stereo not given in full) | -0.428 | -0.467 (inactive) | -0.0511 | -0.0539 | -0.144 | -0.144 | 0.0096 | 0.238 | 1.22 | -0.0891 | 2.1 | 0.0084 | 0.167 | -0.323 | 0.861 | 0.541 | 0.0743 | 0.672 | 0.0283 | 0.161 (inactive)
6 | NC(=O)NCC#Cc1ccc2c(c1)[C@]1(C(=O)N2)[C@H](c2ccc(O)cc2)N2[C@H](c3ccccc3)[C@H](c3ccccc3)OC(=O)[C@H]2[C@@H]1C(=O)N1CCCCCCC1 | -0.476 | 0.645 (inactive) | 0.976 | -0.172 | 0.39 | 0.594 | 0.596 | 0.792 | 0.983 | 0.848 | 0.687 | 0.564 | -0.222 | 0.161 | 1.34 | 0.25 | 0.296 | 1.02 | 0.604 | 0.363 (inactive)
7 | CCN1C(=O)[C@H]2[C@H]3[C@H](O)C=CC(=O)[C@@H]3CC[C@H]2C1=O | -0.338 | -0.56 (inactive) | 0.0519 | -0.117 | -0.132 | -0.177 | 0.402 | 0.234 | 0.587 | 0.373 | 0.635 | 0.936 | 0.0565 | 0.677 | 0.307 | 0.731 | -0.774 | 0.514 | 0.295 | -0.605 (inactive)
8 | COCCOC(=O)N1C(=O)[C@@]2(c3cc(C#CCNC(N)=O)ccc31)[C@H](c1ccc(O)cc1)N1[C@H](c3ccccc3)[C@H](c3ccccc3)OC(=O)[C@H]1[C@@H]2C(=O)N1CCCCCCC1 | -0.466 | -0.624 (inactive) | 0.207 | -0.108 | 0.244 | 0.734 | 0.382 | 1.3 | 1.15 | 0.615 | 0.127 | 0.857 | 0.14 | 0.606 | 1.3 | 1.5 | -1.18 | 1.05 | 0.566 | 0.629 (inactive)
9 | CC(C)[C@@H](OCc1ccccc1)[C@H](C)C=NOC[C@@H](C)[C@H](OCc1ccccc1)C(C)C | -0.248 | -0.161 (inactive) | -0.0111 | -0.126 | -0.265 | -0.393 | -0.0427 | -0.24 | 0.457 | 0.31 | 0.0377 | 0.289 | 0.121 | -0.0745 | 0.426 | 0.139 | -0.753 | 0.595 | -0.0388 | -0.11 (inactive)
10 | CCc1cc2c(nc1CC)CCN(CCC(C)=NOC(C)CN1CCCc3nc(C)c(C)cc31)C2 (stereo not given) | 0.263 | 1.74 (inactive) | 0.724 | 0.271 | 0.461 | 1.18 | 0.0412 | 1.29 | 0.726 | 0.952 | -0.295 | 0.973 | 0.63 | 0.398 | 1.31 | 0.631 | 1.2 | 1.29 | 0.467 | 0.62 (inactive)
11 | COCCCNC(=O)[C@]1(CCC(=O)OC(C)(C)C)N=C(c2ccc(OCCCO)cc2)O[C@@H]1c1ccccc1N=[N+]=[N-] | 0.913 | 0.201 (inactive) | 0.534 | -0.092 | 0.725 | 3.09 | 0.0106 | 1.31 | -0.18 | 1.17 | 1.96 | 1.23 | 0.688 | 1.03 | 1.28 | 0.894 | 0.6 | 0.735 | 0.778 | -12 (active)
